DT40 TDP1 no CPT = qHTS for Inhibitors of human tyrosyl-DNA phosphodiesterase 1 (TDP1): qHTS in cells in absence of CPT | DT40 Tdp1-/- hTDP1 cells, no CPT, ATP luminescence, 48 h | Potency, µM (highest dose often 46.2 µM), without a hit: at the highest dose activity change, negative = growth inhibition, actives largely listed as inhibitors | hit rate 15% among 420,000; also: potency is read from the fitted curve at half-maximal effect; nearly all actives have a fitted effect of over 55% in size
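Growth kinetics read by CellTiter-Glo luminescence after ≥48 hr at 37 °C. Cells: DT40 Tdp1-/- stably carrying human TDP1, 400 per well, compound exposure in the absence of CPT (DMSO vehicle).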
IL1B secr inh = qHTS for Inhibitors of Inflammasome Signaling: IL-1-beta AlphaLISA Primary Screen; THP-1 LPS/ATP IL-1B secretion, AlphaLISA, 16 h; active compounds read low; activity change, % at 57.5 µM; hit rate 4.7% among 360,000; AID 743279, 2014; in the data active = activity change below about -50%; inconclusive = mostly about -30% to -49%
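Secreted IL-1B measured by AlphaLISA bead assay after 16 h compound exposure of THP-1 cells; compounds (final up to 57.5 uM) added 1 h before LPS (250 ng/mL) and ATP (1.25 mM) stimulation; lower signal means less secretion.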
HT1080-NT tox = qHTS for induction of synthetic lethality in tumor cells producing 2HG: qHTS for the HT-1080-NT fibrosarcoma cell line. HT-1080-NT fibrosarcoma viability, CellTiter-Glo ATP luminescence, 48 h. Potency, µM (titrated, usually from 46.1 µM), inactives show top-dose activity, negative = less viability, actives largely listed as cytotoxic. hit rate 1.6% among 360,000. AID 686970, 2013;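 also: NT is the 2HG producing partner of a matched IDH1 knockdown line; potency is read from the fitted curve at half-maximal effect; 0% = DMSO-treated cells and -100% = media-only wells without cells; nearly all actives have a fitted effect of over 55% in size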
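Viability of the 2HG-overproducing fibrosarcoma line after 48 hours of compound exposure at 37 degrees C was determined by luminescence with CellTiter-Glo, and concentration-effect curves were then fitted and categorized.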
HT1080 IDH1KD tx = qHTS for induction of synthetic lethality in tumor cells producing 2HG: qHTS for the HT-1080-IDH1KD cell line; HT-1080 IDH1 knockdown viability, ATP luminescence, 48 h; hit rate 2% among 360,000; AID 686971, 2013; Potency, µM (doses to about 46.1 µM), for the others: at the top dose activity, negative = toxicity, most hits filed as cytotoxic;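 also: potency is read from the fitted curve at half-maximal effect; 0% = DMSO wells and -100% = cell-free medium wells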
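Using the IDH1-knockdown HT-1080 line run in the same batch and compound series as the NT line, viability after 48 h at 37 °C was determined by CellTiter-Glo luminescence and expressed as % activity.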
DT40 TDP1 CPT = qHTS for Inhibitors of human tyrosyl-DNA phosphodiesterase 1 (TDP1): qHTS in cells in presence of CPT | chicken DT40 Tdp1-/-;hTDP1 cells + 20 nM CPT, ATP luminescence, 48 h | Potency, µM (highest dose often 46.2 µM), for the others: top-dose activity change, negative = growth inhibition, most hits filed as inhibitors | hit rate 12% among 420,000; also: potency is read from the fitted curve at half-maximal effect; nearly all actives have a fitted effect of over 55% in size
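Chicken DT40 Tdp1-/- cells complemented with human TDP1, 400 cells/well, exposed to compounds plus 20 nM camptothecin for at least 48 h at 37 C; viability read as ATP content by CellTiter-Glo luminescence.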
Active calls of the source: *; ? = inconclusive; · = no result shown; [ ] = another dose, or the depositor's remark. Compounds with a hit are over-represented: about 19% of the library has one in this group of screens. Unless noted, calls follow the shape of the dose curve; as a rule, active = well fitted curve in the direction sought with a large enough effect; inconclusive = small, poorly fitted or top-dose-only effect, or another doubt; inactive = no such curve, though single readings can be large; an effect the other way counts as inactive or inconclusive. Unless noted, % is scaled to controls: 0 for no effect and ±100 for the full control effect.

SMILES | DT40 TDP1 no CPT | IL1B secr inh | HT1080-NT tox | HT1080 IDH1KD tx | DT40 TDP1 CPT
O=C(NC1CCCCC1)c1cnn2c(C(F)(F)F)cc(-c3ccco3)nc12 | ? | -9.4 | ? | ? | 23.1µM*
O=C(CCN1CCCCCC1)c1ccccc1 | 3.66µM* | -3.5 | 12.5% | 2.6% | 3.26µM*
COc1ccccc1CNC(=O)[C@@H]1CCCN1S(=O)(=O)c1ccc(C)cc1 | -27.1% | 0.4 | -8.3% | -0.8% | -28.9%
CCCCC(=O)Nc1cccc(-c2ccc3nncn3n2)c1 | -13.7% | 28.7 | 5.9% | 4.6% | -1.5%
CNCC/C=C1/c2ccccc2CSc2ccccc21 | ? | 0.0 | 16.4µM* | ? | ?
CCOc1ccc(S(=O)(=O)n2c([N+](=O)[O-])cnc2C)c(C)c1C | 16.0% | -1.5 | 8.4% | 11.2% | -8.9%
CCOC(=O)C1CCN(CC(O)COc2ccc(C(C)(C)CC)cc2)CC1 (configuration not stated) | 18.4µM* | ? | 8.3% | 1.4% | 16.4µM*
CN(C)c1cccc(-c2cc(Nc3ccc(C(C)(C)C)cc3)ncn2)c1 | ? | -0.5 | -7.3% | -10.3% | 20.6µM*
Cc1cccc(CN2CCN(c3ncccn3)CC2)c1 | -2.9% | -15.6 | 0.9% | -6.1% | 3.7%
CC(=O)NCCNc1ncncc1-c1ccccc1CN(C)C | 1.1% | · | · | · | 8.9%
Cn1ccc2c(N3c4ccccc4CCc4ccccc43)cc3c(c21)C1CCC3O1 (configuration not stated) | 20.6µM* | 19.2 | ? | 18.4µM* | 23.1µM*
COc1ccc(/C=C2\SC(=S)N(CCC(=O)NCCCN3CCOCC3)C2=O)cc1 | ? | -65.9* | -3.0% | -21.5% | -15.8%
CC1=C(C)CC(C(=O)NCc2c(F)cccc2Cl)C(C(=O)O)C1 (configuration not stated) | -1.0% | 28.4 | 14.0% | 17.8% | 8.8%
CC(=O)Oc1ccc(N2C(=O)c3cccc4c([N+](=O)[O-])ccc(c34)C2=O)cc1 | 5.8µM* | ? | -4.1% | -10.8% | 3.66µM*
COc1cc(OC)c(-c2nn3c(-c4cc(C)[nH]n4)nnc3s2)cc1OC | 4.47µM* | · | · | · | 7.08µM*
Cc1cccc(Cn2c(C(C)(C)C)cc3cccnc32)c1 | 20.6µM* | -23.3 | ? | ? | ?
CCCSc1ncnc2c1c(-c1ccccc1)cn2-c1ccccc1OC | 20.6µM* | · | · | · | ?
COc1ccc(Cn2ccc3nc(C)c(C(=O)N4CCN(c5ccccc5)CC4)cc3c2=O)cc1 | -6.7% | · | · | · | 2.9%
COc1cccc(-c2nc(CS(=O)(=O)CC(=O)NCc3ccccc3OC)c(C)o2)c1 | 18.4µM* | -8.9 | -7.2% | -6.8% | ?
O=C(Cn1c(=O)c2cc(Cl)ccc2n2nncc12)Nc1ccccc1 | -14.6% | · | · | · | -27.5%
CC(C)C(NS(=O)(=O)c1ccc2c(c1)C(C)(C)C(=O)N2C)C(=O)NCc1ccc(F)cc1 (configuration not stated) | -5.5% | 12.4 | -1.1% | -1.2% | -15.1%
COc1cc2c(cc1OC)[C@@H](NC(=O)C(C)C)[C@H](OCc1ccccc1)C2 | -2.9% | 23.4 | -0.8% | -3.0% | -8.3%
COc1ccc(CCNc2cc(N3CCN(C(=O)c4ccccc4F)CC3)ccc2[N+](=O)[O-])cc1OC | 5.17µM* | -2.4 | -1.9% | ? | 4.61µM*
COc1ccc(-c2nnc(SCC(=O)NCc3cccs3)n2CC(C)C)cc1 | -21.9% | -18.6 | 0.6% | 17.5% | ?
CCC1CCc2c(sc(NC(=O)c3cnccn3)c2C(N)=O)C1 (configuration not stated) | ? | -17.1 | 1.0% | 17.1% | -27.4%
SMILES | DT40 TDP1 no CPT | IL1B secr inh | HT1080-NT tox | HT1080 IDH1KD tx | DT40 TDP1 CPT
CCOC(=O)CC1(NC(=O)c2cc(COc3cccc(OC)c3)on2)CCCCC1 | 10.3µM* | -21.8 | 1.9% | -18.5% | 23.1µM*
CN(Cc1ccccc1)Cc1nc2c([nH]1)c(=O)n(C)c(=O)n2C | -24.2% | 17.2 | -0.8% | 2.2% | ?
CC1CCCN(C(C(=O)Nc2ccc3c(c2)OCO3)c2ccccc2)C1 (configuration not stated) | 16.4µM* | 23.6 | -20.5% | -5.7% | 14.6µM*
COc1ccccc1Cc1c(-c2ccc(C)cc2)nc2ccc(Br)cn12 | 23.1µM* | -23.7 | -18.2% | -6.6% | 20.6µM*
O=S(=O)(/C=C/c1ccccc1)N1CCC(n2c(C3CCCO3)nc3cccnc32)CC1 (configuration not stated) | -14.8% | · | · | · | 10.9%[9.04 µM]
Cc1oc(-c2ccccc2F)nc1CS(=O)(=O)CC(=O)N1CCCCCC1 | ? | -9.4 | -3.5% | -1.2% | -2.5%
CCOCc1nnc(NC(=O)C2c3ccccc3Oc3ccccc32)s1 | ? | 12.6 | -1.4% | -0.1% | ?
CC(C)CN1CCCC2(CCN(S(=O)(=O)c3ccccc3)CC2)C1 | -17.9% | · | · | · | 6.5%
Cc1ccc(C)n1Cc1ccccc1Cl | -12.8% | -5.7 | -1.9% | -6.8% | 2.4%
Cc1cc(NC(=O)CCC(=O)N(Cc2ccco2)C2(C(=O)NC3CCCCC3)CCCCC2)no1 | ? | -23.0 | -20.0% | -8.7% | ?
O=C(C[n+]1cc(-c2ccccc2)n2c1CCC2)Nc1nc(-c2ccc(F)cc2)cs1 | 16.4µM* | 0.0 | -9.5% | -7.3% | ?
COc1ccc(Cn2c(=O)[nH]c3cc(C(=O)NCCC(C)C)ccc3c2=O)cc1 | -24.9% | · | · | · | 1.9%
COc1ccc(C(=O)CCN2CCN(c3ccc(OC)cc3)CC2)cc1 | 2.06µM* | -100.8* | ? | ? | 2.06µM*
Cc1ccc2c(c1)C(=O)C(=O)N2CC1COc2ccccc2O1 (configuration not stated) | 2.31µM* | -92.7* | -2.4% | ? | 2.31µM*
CC1(C(=O)Nc2cccc3ncccc23)CCN1C(=O)CCc1ccccc1 (configuration not stated) | ? | 32.9 | -0.8% | 22.3% | ?
O=C1NC[C@H](CCCCN2C[C@H](Cc3ccccc3)N(Cc3ccccc3)C(=O)C2=O)N(CCC2CCCCC2)C1=O | 18.4µM* | 23.0 | 21.2% | 12.4% | -6.3%
COc1ccc(CCN=Cc2c(C)[nH]n(-c3ccc([N+](=O)[O-])cc3)c2=O)cc1OC | 2.7% | 19.9 | -0.1% | 14.7% | -7.9%
O=C(COc1ccccc1)Nn1cnc2ccccc21 | -12.4% | 25.4 | 0.1% | 19.4% | -13.9%
CCc1ccc(CN(Cc2cn[nH]c2-c2ccc(OC)cc2)C(=O)Nc2ccc(Br)cc2)cc1 | 18.4µM* | · | · | · | 23.1µM*
Cc1c(C(=O)N(C)C2CCOC2)sc2ncnc(NCC3(c4ccccc4)CCOCC3)c12 (configuration not stated) | -23.3% | · | · | · | -20.5%
COc1ccc2c3c(cccc13)C(=O)N(O)C2=O | 2.06µM* | -23.4 | ? | 20.6µM* | 2.31µM*

Screening results (PubChem BioAssay)
